Counter-ions that a name gives are not always drawn.
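Note: viability read out with the CCK-8 kit in 96-well plates, screening a set of 303 compounds acting on lipid metabolism targets.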

The subject of this test is HCC1937. The experiment in a line: relative cell viability, compound alone, vs DMSO (fraction of DMSO control); higher = less growth inhibition. Conditions: 72 h.
Consider `COc1ccc(/C=C/c2cc(O)cc(O[C@@H]3O[C@H](CO)[C@@H](O)[C@H](O)[C@H]3O)c2)cc1` [Deoxyrhapontin], for which the relative cell viability stood at 0.932.

Molecule `C[C@H](CCOc1cccc(CC(=O)O)c1)N(Cc1cccc(C(F)(F)F)c1Cl)CC(c1ccccc1)c1ccccc1` gave a relative cell viability of 0.632. Take `CC(C)CCC[C@@H](C)[C@H]1CC[C@H]2[C@@H]3CC=C4C[C@@H](O)CC[C@]4(C)[C@H]3CC[C@]12C` [Cholesterol]: the relative cell viability is 0.91.

The molecule `Cc1c(C(=O)NN2CCOCC2)nn(-c2ccc(Cl)cc2Cl)c1-c1ccc(I)cc1` showed a relative cell viability of 0.645. Take `CN1CCN(C(=O)C2C(C(=O)O)[C@H]3CC[C@@H]2O3)CC1` (some centres undefined): the relative cell viability amounted to 0.568.

Regarding `CN(C)C(=N)NC(=N)N` [Metformin], the relative cell viability amounted to 0.646.

As to `CC[C@H](C)C(=O)O[C@H]1CCC=C2C=C[C@H](C)[C@H](CC[C@@H]3C[C@@H](O)CC(=O)O3)[C@H]21` [Mevastatin], the relative cell viability came out at 0.819. Molecule `CC[C@H]1[C@@H](O)[C@@H]2[C@H](CC[C@]3(C)[C@@H]([C@H](C)CCC(=O)O)CC[C@@H]23)[C@@]2(C)CC[C@@H](O)C[C@@H]12` [Obeticholic Acid] yielded a relative cell viability of 0.901. As to `COc1cc(N2CCN(C)CC2)ccc1Nc1ncc2c(n1)N(C1CCC1)C(=O)N(c1c(C)cccc1C)C2`, the relative cell viability was 0.817.

In the case of `CCCCCCCCCCCCC/C=C/[C@@H](O)[C@@H](N)CO`, the relative cell viability amounted to 0.331. For the molecule `COC(=O)CN(c1ccc(CN(c2ccc(OCc3ccc(C)cc3)c(C(=O)OC)c2)S(=O)(=O)Cc2ccccc2)cc1)S(C)(=O)=O`, the relative cell viability is 0.894. Regarding `CCN(CC)CCCC(C)Nc1c2ccc(Cl)cc2nc2ccc(OC)cc12` (centres undefined) [Quinacrine dihydrochloride], the relative cell viability came out at 0.212. In turn, `CC(=O)Nc1nc(C)c(S(=O)(=O)Nc2ccc(C(O)(C(F)(F)F)C(F)(F)F)cc2)s1` had a relative cell viability of 1.29. `CC(C)c1c(C(=O)Nc2ccccc2)c(-c2ccccc2)c(-c2ccc(F)cc2)n1CC[C@@H](O)C[C@@H](O)CC(=O)O` [Atorvastatin Calcium] gave a relative cell viability of 0.657. The value for `O=C1c2cc(CO)cc(O)c2C(=O)c2c(O[C@@H]3O[C@H](CO)[C@@H](O)[C@H](O)[C@H]3O)cccc21` [Aloe-emodin-8-O-beta-D-glucopyranoside] was 0.544. With `CN(CCOc1ccc(CC2SC(=O)NC2=O)cc1)c1ccccn1` (centres undefined) [Rosiglitazone maleate], the relative cell viability amounted to 0.841.

Regarding `CN1c2ccccc2C(=O)Nc2cnc(Nc3ccc(N4CCC(O)CC4)cc3)nc21`, the relative cell viability came out at 0.384. With `CCC(C)(Oc1ccc(C2(c3ccc(OC(C)(CC)C(=O)O)cc3)CCCCC2)cc1)C(=O)O` (centres undefined) [Clinofibrate], the relative cell viability amounted to 0.901. The value for `N[C@@H](Cc1c[nH]cn1)C(=O)O` [histidine] was 1.05; that for `Nc1ccc(O)c(C(=O)O)c1` [Mesalamine] was 1.17. Next, `CC(C)[C@H](N=C(NS(=O)(=O)c1ccc(Cl)cc1)N1C[C@H](c2ccccc2)C(c2ccc(Cl)cc2)=N1)C(N)=O`: 0.87; `C[C@@H](Nc1nc(N[C@H](C)C(F)(F)F)nc(-c2cccc(Cl)n2)n1)C(F)(F)F` [Vorasidenib]: 0.708. Turning to `Cc1cc([N+](=O)[O-])ccc1NS(=O)(=O)c1cc(Cl)ccc1Cl`, the relative cell viability was 0.579.

For `O=c1c(O[C@@H]2O[C@H](CO)[C@@H](O)[C@H](O)[C@H]2O)c(-c2ccc(O)cc2)oc2cc(O)cc(O)c12` [Astragalin], the relative cell viability amounted to 0.937. In the case of `Cc1cc(N2C[C@@H](C)N[C@@H](C)C2)ncc1-c1ccc(-c2nc3c(ccn3C)c(=O)[nH]2)cc1`, the relative cell viability is 0.855. `COc1cc(N(C)C)cc(CN(C)CCc2ccc([N+](=O)[O-])cc2)c1O` [CDC25 Phosphatase Inhibitor I]: the relative cell viability amounted to 0.966.

Take `COc1ccc(-n2c(SCCCN3C(=O)c4cccc5cccc(c45)C3=O)nnc2-c2ccncc2)cc1`: the relative cell viability worked out at 0.661.

Turning to `CC(C)(Oc1ccc(Cl)cc1)C(=O)O` [Clofibric acid], the relative cell viability amounted to 1.24. Take `OC[C@H]1O[C@@H](Oc2cc(O)cc(/C=C/c3ccc(O)cc3)c2)[C@H](O)[C@@H](O)[C@@H]1O` [Polydatin]: the relative cell viability came to 1.07. `CCNC1(C(N)=O)CCN(c2ncnc3c2nc(-c2ccccc2Cl)n3-c2ccc(Cl)cc2)CC1` [Otenabant]: the relative cell viability is 0.906.

Take `CCc1ccc(N(CC(C)C)S(=O)(=O)c2ccc(OCC3CCOCC3)c(CO)c2)cc1`: the relative cell viability worked out at 0.954. For `Nc1cccc(S(=O)(=O)N2CCCN(S(=O)(=O)c3ccc4c(c3)OCCO4)CC2)c1`, the relative cell viability was found to be 0.881.

In the case of `CC(C)(C)c1ccc(-c2nc3ccccc3[nH]2)cc1`, the relative cell viability came to 0.728. `CC(C)=CCC[C@](C)(O)[C@H]1CC[C@]2(C)[C@@H]1[C@H](O)C[C@@H]1[C@@]3(C)CC[C@H](O)C(C)(C)[C@@H]3[C@@H](O)C[C@]12C` [(20S)-Protopanaxatriol] yielded a relative cell viability of 1.24.

In turn, `CC(C)c1nc(N(C)S(C)(=O)=O)nc(-c2ccc(F)cc2)c1/C=C/[C@@H](O)C[C@@H](O)CC(=O)O` [Rosuvastatin] displayed a relative cell viability of 0.633.

`Cc1c(C)c2c(c(C)c1O)CCC(C)(COc1ccc(CC3SC(=O)NC3=O)cc1)O2` (centres undefined) [Troglitazone] registered a relative cell viability of 0.718.

Regarding `CC(C)CCC[C@@H](C)[C@H]1CC[C@H]2[C@@H]3CCC4=CC(=NO)CC[C@]4(C)[C@H]3CC[C@]12C` [Olesoxime], the relative cell viability is 0.978.

`NC(N)=NN=Cc1cccc(Cl)c1Cl` [Raphin1] displayed a relative cell viability of 0.818.

As for `C=CC[S+]([O-])C[C@H](N)C(=O)O` (some centres undefined) [Alliin], the relative cell viability worked out at 1.

Source of the values: the supplement of paper PMC9492666.
